# PubChem BioAssay (NCATS)
# Where “and” joins values, the source holds several entries; their conditions need not be identical. Equal values may be shown once. Results filed as inconclusive are left out. Where a call stands in place of a potency, no number is given. Calls of active or inactive are those of the source. Unless noted, calls come from the whole dose curve; as a rule, active = well fitted curve in the direction sought with a large enough effect; inconclusive = small, poorly fitted or top-dose-only effect, or another doubt; inactive = no such curve, though single readings can be large; an effect the other way counts as inactive or inconclusive.
# Legend:
# [1] = biological target: Endonuclease 4 (Escherichia coli (strain K12)) (UniProt P0A6C1); assay: Counterscreen for APE1 Inhibitors: qHTS Validation Assay for Inhibitors of Endonuclease IV (AID 1708)
# How it was run: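 Read-out: fluorescence rise (ex 525/em 598 nm) from incision of a TAMRA/BHQ-2 double-stranded THF abasic-site substrate (50 nM), measured kinetically; third-minus-first read difference gave reaction progress. Enzyme 2 nM.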
# [2] = qHTS for differential inhibitors of proliferation of Plasmodium falciparum line GB4 (AID 1816); settings: Potency: Plasmodium falciparum GB4 proliferation inhibition;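 note: parasite growth measured after 72 h incubation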; note: potency is the fitted concentration of half-maximal effect
# [3] = qHTS for differential inhibitors of proliferation of Plasmodium falciparum line 3D7 (AID 1876); note: potency is the fitted concentration of half-maximal effect
# [4] = Validation screen for small molecules that induce DNA re-replication in MCF 10A normal breast cells (AID 463097); note: nearly all actives have a fitted effect of over 60% in size
# How it was run: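 Image-based qHTS: normal breast cells are incubated with compound for 48 hr, stained with Hoechst, and scanned for total nuclear fluorescence. Compounds raising the fraction of nuclei with elevated DNA content count as re-replication inducers.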
# [5] = biological target: ATP-dependent 6-phosphofructokinase (Trypanosoma brucei brucei) (UniProt O15648); assay: qHTS Assay to Find Inhibitors of T. brucei phosphofructokinase: hit validation (AID 492961);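 note: luminescence reports ADP formed as PFK phosphorylates fructose-6-phosphate with ATP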
# ATP-dependent 6-phosphofructokinase (Trypanosoma brucei brucei), sequence (O15648 whole entry, looked up): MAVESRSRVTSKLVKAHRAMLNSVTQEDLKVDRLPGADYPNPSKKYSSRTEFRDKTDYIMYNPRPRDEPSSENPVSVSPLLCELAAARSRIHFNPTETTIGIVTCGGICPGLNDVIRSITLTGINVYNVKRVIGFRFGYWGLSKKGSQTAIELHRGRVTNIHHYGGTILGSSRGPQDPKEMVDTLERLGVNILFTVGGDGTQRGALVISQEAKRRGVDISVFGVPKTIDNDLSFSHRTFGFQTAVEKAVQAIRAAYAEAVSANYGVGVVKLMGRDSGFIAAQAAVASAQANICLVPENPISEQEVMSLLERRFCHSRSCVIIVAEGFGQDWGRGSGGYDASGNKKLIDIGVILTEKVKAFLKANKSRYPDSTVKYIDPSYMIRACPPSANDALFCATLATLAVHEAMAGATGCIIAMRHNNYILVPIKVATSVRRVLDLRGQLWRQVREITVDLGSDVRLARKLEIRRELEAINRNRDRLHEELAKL
# How it was run: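 Compounds titrated; %activity normalized to 0x and 1x enzyme controls, curve-fitted. Readout: ADP-Glo luminescence after 45 min room-temperature reaction of 1.25 nM PFK, 0.1 mM ATP, 0.5 mM F6P, pH 8.0.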
# [6] = biological target: Luciferin 4-monooxygenase (Photinus pyralis) (UniProt P08659); assay: Biochemical firefly luciferase enzyme assay for NPC (AID 624030);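 note: purified P. pyralis luciferase at 10 nM with luciferin and ATP substrate; nearly all actives have a fitted effect of over 70% in size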
# Luciferin 4-monooxygenase (Photinus pyralis), sequence (P08659 whole entry, looked up): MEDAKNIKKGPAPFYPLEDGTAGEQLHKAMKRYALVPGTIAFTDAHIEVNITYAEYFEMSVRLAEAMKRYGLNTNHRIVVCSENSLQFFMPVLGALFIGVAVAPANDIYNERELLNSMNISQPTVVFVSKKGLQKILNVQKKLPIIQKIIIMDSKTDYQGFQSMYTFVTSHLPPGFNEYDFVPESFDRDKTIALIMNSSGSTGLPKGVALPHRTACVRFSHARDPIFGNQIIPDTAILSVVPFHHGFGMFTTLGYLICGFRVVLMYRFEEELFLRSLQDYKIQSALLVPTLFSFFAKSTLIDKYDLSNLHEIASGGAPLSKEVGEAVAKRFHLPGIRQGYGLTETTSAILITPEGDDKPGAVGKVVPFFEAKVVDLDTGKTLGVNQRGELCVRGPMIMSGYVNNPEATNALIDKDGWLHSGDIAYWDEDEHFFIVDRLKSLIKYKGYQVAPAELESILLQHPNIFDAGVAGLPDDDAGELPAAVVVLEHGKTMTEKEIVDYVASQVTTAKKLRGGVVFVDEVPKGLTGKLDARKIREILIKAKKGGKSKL
# How it was run: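 Purified P. pyralis luciferase at 10 nM in 50 mM Tris Acetate (final), luminescence read within 5 minutes of enzyme addition to compounds. Activity normalised to PTC124 versus DMSO; concentration-response curves classed by r2, magnitude and activity.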
# [7] = S16 Schwann cell viability assay (CellTiter-Glo assay) (AID 624031);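 note: native untransfected S16 rat Schwann cells; cellular ATP luminescence as a viability measure; nearly all actives have a fitted effect of over 70% in size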
# How it was run: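 Rat S16 Schwann cells without reporter constructs received compound or DMSO for 24 h at 37 °C under 5% CO2. Cellular ATP was then quantified by CellTiter-Glo luminescence, with vehicle wells defined as 0% activity and cell-free wells as reference.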
# [8] = test system: 3D7; assay: qHTS profiling for inhibitors of Plasmodium falciparum proliferation (AID 504749); note: nearly all actives have a fitted effect of over 60% in size; settings: P. falciparum in erythrocytes, SYBR Green DNA, 72 h; series mostly up to 28.7 µM
# How it was run: (§1)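 SYBR Green fluorescence (ex 485 nm, em 535 nm) reports parasite DNA after 72 h compound exposure of infected red cells at 0.3% parasitemia, 2.5% hematocrit; signal normalized to 0.29 uM artemisinin and vehicle wells.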
# [9] = test system: Dd2; assay: as above; settings: P. falciparum in erythrocytes, SYBR Green DNA, 72 h; series mostly up to 28.7 µM
# How it was run: as §1
# [10] = test system: ECU; assay: as above; settings: P. falciparum in erythrocytes, SYBR Green DNA, 72 h; series mostly up to 28.7 µM
# How it was run: as §1
# [11] = test system: FAB9; assay: as above; settings: P. falciparum in erythrocytes, SYBR Green DNA, 72 h; series mostly up to 28.7 µM
# How it was run: as §1
# [12] = test system: PC15; assay: as above; settings: P. falciparum in erythrocytes, SYBR Green DNA, 72 h; series mostly up to 28.7 µM
# How it was run: as §1
# [13] = test system: PC49; assay: as above; settings: P. falciparum in erythrocytes, SYBR Green DNA, 72 h; series mostly up to 28.7 µM
# How it was run: as §1
# [14] = S16 Schwann cell PMP22 intronic element firefly luciferase assay (AID 624032); note: nearly all actives have a fitted effect of over 30% in size; note: potency is the fitted concentration of half-maximal effect
# How it was run: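 Rat S16 Schwann cells stably carrying firefly luciferase driven by a PMP22 intronic element, in 10% FBS, treated 24 h at 37 C. ONE-Glo luminescence normalized to PTC124 control and DMSO (0%); curves classed by r2, magnitude and activity.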
# [15] = Cell Viability - SK-N-SH (AID 435; calls by dose curve;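 note: potency is the fitted concentration of half-maximal effect; compound exposure lasted 40 h at 37 °C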); settings: SK-N-SH neuroblastoma cell viability qHTS
# How it was run: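 Luminescent ATP signal served as the viability read-out after 40 hours of compound treatment of human neuroblastoma SK-N-SH cells. Concentration-response data, scaled between DMSO and 100 uM tamoxifen, gave AC50 values by standard Hill modeling.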
# [16] = qHTS assay for small molecule antagonists of retinoid X receptor alpha signaling (AID 588546); settings: HEK293T RXRa-UAS-bla, beta-lactamase ratio, antagonist mode; measured here: W530 green channel, cytotoxicity proxy;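 note: cells stimulated with 9-cis-retinoic acid as agonist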
# How it was run: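 Beta-lactamase reporter inhibition, read as CCF4 fluorescence ratio (ex 405, em 460/530 nm) after 2 h at RT. HEK293T UAS-bla cells, 2500/well, were stimulated with 9-cis-RA at 500 or 100 nM final alongside test compound for 18 h at 37 C.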
# [17] = biological target: Thyroid hormone receptor beta (Homo sapiens) (UniProt P10828); assay: qHTS assay for small molecule antagonists of thyroid hormone receptor beta signaling (AID 588547; active = well fitted inhibition curve with a large enough effect in the signal ratio, with a control signal flat, not every such curve was filed as active; the % refers to the signal ratio;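 note: cells stimulated with 0.4 nM T3 agonist during compound exposure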); settings: TR-UAS-bla HEK293, beta-lactamase ratio, antagonist mode, 18 h
# Thyroid hormone receptor beta (Homo sapiens), sequence (P10828 whole entry, looked up): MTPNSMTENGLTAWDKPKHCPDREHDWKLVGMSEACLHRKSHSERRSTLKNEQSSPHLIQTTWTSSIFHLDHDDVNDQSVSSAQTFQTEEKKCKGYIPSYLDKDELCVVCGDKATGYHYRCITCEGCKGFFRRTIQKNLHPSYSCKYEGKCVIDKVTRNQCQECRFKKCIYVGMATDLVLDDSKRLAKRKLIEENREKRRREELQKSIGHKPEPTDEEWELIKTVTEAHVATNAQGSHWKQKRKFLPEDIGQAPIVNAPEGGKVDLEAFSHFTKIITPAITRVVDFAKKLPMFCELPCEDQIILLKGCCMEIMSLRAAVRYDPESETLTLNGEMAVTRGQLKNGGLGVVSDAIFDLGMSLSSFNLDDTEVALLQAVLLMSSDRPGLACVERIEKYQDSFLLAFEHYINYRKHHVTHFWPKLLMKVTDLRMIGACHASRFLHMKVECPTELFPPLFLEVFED
# How it was run: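 TR-UAS-bla GripTite HEK293 cells in 2% charcoal/dextran FBS medium; compounds 0.59 nM to 92 uM with T3 at 0.4nM final, 18 h at 37 C. Beta-lactamase read by CCF4 fluorescence (460/530 nm); Hill fits gave IC50 and efficacy.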
# [18] = qHTS assay for small molecule activators of the p53 signaling pathway (AID 651743; active = well fitted activation curve with a large enough effect in the signal ratio, not every such curve was filed as active; the % refers to the signal ratio); settings: HCT-116 p53RE-bla, beta-lactamase FRET ratio, 16 h; activation: stronger effect = higher value
# How it was run: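 Reporter: beta-lactamase driven by p53 response elements, stably integrated in HCT-116 cells. Cells seeded at 4,000/well, 5 h preincubation, compound (DMSO) 16 h at 37 C; B/G FRET substrate 2 h RT; fluorescence intensity read.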
# [19] = biological target: Nuclear receptor ROR-gamma (Homo sapiens) (UniProt P51449); assay: qHTS assay for small molecule antagonists of the retinoid-related orphan receptor gamma (ROR-gamma) signaling pathway (AID 651802); note: nearly all actives have a fitted effect of over 60% in size; note: potency is the fitted concentration of half-maximal effect
# Nuclear receptor ROR-gamma (Homo sapiens), sequence (P51449 whole entry, looked up): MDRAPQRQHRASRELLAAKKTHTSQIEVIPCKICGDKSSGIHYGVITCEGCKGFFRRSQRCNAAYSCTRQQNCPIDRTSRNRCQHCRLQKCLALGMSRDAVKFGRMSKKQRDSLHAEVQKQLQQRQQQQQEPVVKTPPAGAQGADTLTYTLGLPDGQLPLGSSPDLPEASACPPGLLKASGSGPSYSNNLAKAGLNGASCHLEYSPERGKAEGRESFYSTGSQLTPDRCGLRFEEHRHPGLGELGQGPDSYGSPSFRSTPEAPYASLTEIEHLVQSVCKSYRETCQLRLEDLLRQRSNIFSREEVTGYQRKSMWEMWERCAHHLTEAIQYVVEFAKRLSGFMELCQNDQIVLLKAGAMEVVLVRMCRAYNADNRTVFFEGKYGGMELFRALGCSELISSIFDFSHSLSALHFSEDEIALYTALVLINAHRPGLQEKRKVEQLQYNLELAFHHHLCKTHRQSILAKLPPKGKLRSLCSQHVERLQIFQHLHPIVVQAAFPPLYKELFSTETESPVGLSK
# How it was run: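 Doxycycline-induced reporter activity in engineered CHO cells (TET-inducible ROR, RORE-LUC) was measured by luminescence after 16hr compound exposure at 37C.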
# [20] = biological target: Peroxisome proliferator-activated receptor alpha (Homo sapiens) (UniProt Q07869); assay: qHTS assay for small molecule agonists of the peroxisome proliferator-activated receptor alpha (PPARalpha) signaling pathway (AID 651778); settings: PathHunter PPARalpha complementation, chemiluminescence, 6 h; stronger effect = higher value
# Peroxisome proliferator-activated receptor alpha (Homo sapiens), sequence (Q07869 whole entry, looked up, the tested form may be a part): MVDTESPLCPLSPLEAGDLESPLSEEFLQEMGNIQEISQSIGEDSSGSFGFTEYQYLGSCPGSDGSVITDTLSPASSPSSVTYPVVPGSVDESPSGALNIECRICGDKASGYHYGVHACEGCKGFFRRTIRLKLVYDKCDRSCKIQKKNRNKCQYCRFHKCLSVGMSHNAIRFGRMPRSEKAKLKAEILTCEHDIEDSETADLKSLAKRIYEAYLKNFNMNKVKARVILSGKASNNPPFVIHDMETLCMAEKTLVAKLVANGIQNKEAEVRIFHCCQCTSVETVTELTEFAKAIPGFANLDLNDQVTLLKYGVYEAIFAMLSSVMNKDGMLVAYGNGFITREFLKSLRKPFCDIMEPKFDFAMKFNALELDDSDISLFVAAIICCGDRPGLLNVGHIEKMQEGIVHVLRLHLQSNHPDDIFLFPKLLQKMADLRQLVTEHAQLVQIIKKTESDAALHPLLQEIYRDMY
# How it was run: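 Enzyme-fragment complementation assay in which ligand-bound PPARalpha translocates and forms an active enzyme that generates chemiluminescence. Cells were plated overnight, exposed to compound for 6 hr at 37 C, and then given detection reagent for 60 min at room temperature.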
compound,measurement,setting,value
C[C@]12CC[C@H](O)CC1=CCC1C2CC[C@]2(C)C(=O)CC[C@@H]12 (some centres undefined),Potency,[1],inactive
same,Potency,[2],inactive
same,Potency,[3],inactive
same,Potency,[4],inactive
same,Potency,[5],inactive
same,Potency,[6],inactive
same,Potency,[7],inactive
same,Potency,[8],inactive
same,Potency,[9],inactive
same,Potency,[10],inactive
same,Potency,[11],inactive
same,Potency,[12],inactive
same,Potency,[13],inactive
CCCC[N+]1(C)C2CC(OC(=O)C(CO)c3ccccc3)CC1C1OC12 (centres undefined),Potency,[1],inactive
same,Potency,[2],inactive
same,Potency,[4],inactive
same,Potency,[5],inactive
same,Potency,[6],inactive
same,Potency,[7],inactive
same,Potency,[14],inactive
same,Potency,[8],inactive
same,Potency,[9],inactive
same,Potency,[10],inactive
same,Potency,[11],inactive
same,Potency,[12],inactive
same,Potency,[13],inactive
O=C(OC1CCN(CCCl)CC1)C(c1ccccc1)c1ccccc1,Potency,[2],5.62 µM (active)
same,Potency,[3],12.6 µM (active)
CC(C)[C@@]1(NC(=O)[C@@H]2C[C@@H]3c4cccc5[nH]cc(c45)C[C@H]3N(C)C2)O[C@@]2(O)C3CCCN3C(=O)[C@H](Cc3ccccc3)N2C1=O (some centres undefined),Potency,[1],inactive
same,Potency,[2],1.12 µM (active)
same,Potency,[3],1 µM (active)
C[N+]1(C)C2CC(OC(=O)C(CO)c3ccccc3)CC1C1OC12 (centres undefined),Potency,[1],inactive
same,Potency,[2],inactive
same,Potency,[3],inactive
same,Potency,[4],inactive
C#CCN(C)C(C)Cc1ccccc1 (centres undefined),Potency,[1],inactive
same,Potency,[2],inactive
same,Potency,[3],inactive
same,Potency,[4],inactive
CCCN1CCc2cccc3c2C1Cc1ccc(O)c(O)c1-3 (centres undefined),Potency,[1],inactive
same,Potency,[2],2 µM (active)
same,Potency,[3],2.51 µM (active)
CC(C)C[C@H]1C(=O)N2CCCC2[C@]2(O)O[C@](NC(=O)[C@@H]3C=C4c5cccc6[nH]c(Br)c(c56)C[C@H]4N(C)C3)(C(C)C)C(=O)N12 (some centres undefined),Potency,[2],1.78 µM (active)
same,Potency,[3],2 µM (active)
same,Potency,[14],8.09 µM (active)
ClC1=C(Cl)C2(Cl)C3C4C=CC(C4)C3C1(Cl)C2(Cl)Cl (centres undefined),Potency,[15],> 92 µM (inactive)
same,max response,[16],-0.359%
same,activity change % (negative = inhibition),[17],-26.2% (inactive)
same,activation,[18],0.0105% (inactive)
same,Potency,[19],23.7 µM (active)
c1ccc(N=Nc2ccccc2)cc1,Potency,[15],> 92 µM (inactive)
same,max response,[16],-17.4% and -6.96%
same,activity change % (negative = inhibition),[17],5.03% (inactive) and -8.04% (inactive)
same,activation,[18],-2.32% (inactive) and -5.83% (inactive)
same,max response,[20],-0.415% (inactive) and -1.69% (inactive)
same,Potency,[19],inactive
COc1cc(C=C(C#N)C#N)cc(O)c1O,Potency,[1],inactive
same,Potency,[2],12.6 µM (active)
C=CCN1CC[C@@]2(C)c3cc(O)ccc3CC1[C@@H]2C,Potency,[1],inactive
same,Potency,[2],12.6 µM (active)
same,Potency,[4],inactive
CCNc1nc(Cl)nc(NC(C)C)n1,Potency,[15],> 92 µM (inactive)
same,max response,[16],3.95% and -7.9%
same,activity change % (negative = inhibition),[17],-11.1% (inactive) and -4.42% (inactive)
same,activation,[18],-2.86% (inactive) and -1.26% (inactive)
same,max response,[20],3.27% (inactive) and 0.807% (inactive)
same,Potency,[19],inactive
CCCN1CCC[C@@H]2Cc3n[nH]cc3C[C@H]21,Potency,[1],inactive
same,Potency,[2],inactive
same,Potency,[3],inactive
same,Potency,[4],inactive
C=CCc1ccc2c(c1)OCO2,Potency,[15],> 92 µM (inactive)
same,max response,[16],-5.37%
same,activity change % (negative = inhibition),[17],-3.5% (inactive)
same,activation,[18],-1.35% (inactive)
same,max response,[20],-3.48% (inactive)
same,Potency,[19],inactive
CNCC[C@@H](Oc1ccc(C(F)(F)F)cc1)c1ccccc1,Potency,[4],inactive
COC(=O)NC(=S)Nc1ccccc1NC(=S)NC(=O)OC,max response,[16],3.84% and -2.84%
same,activity change % (negative = inhibition),[17],1.37% (inactive) and 13.1% (inactive)
same,activation,[18],0% (inactive) and 3.95% (inactive)
same,max response,[20],-4.83% (inactive) and -0.925% (inactive)
same,Potency,[19],inactive
CCN1C[C@]2(C)CC[C@H](O)[C@@]34[C@@H]5C[C@@H]6[C@@H](OC)C[C@@](O)(C5[C@H]6O)[C@@H](C[C@@H]23)[C@@H]14,Potency,[1],inactive
same,Potency,[3],inactive
same,Potency,[4],inactive
O=S1OCC2C(CO1)C1(Cl)C(Cl)=C(Cl)C2(Cl)C1(Cl)Cl (centres undefined),Potency,[15],> 92 µM (inactive)
same,max response,[16],1.46%
same,activity change % (negative = inhibition),[17],-1.54% (inactive)
same,activation,[18],-4.01% (inactive)
same,Potency,[19],21.1 µM (active)
NCC#Cc1ccccc1,Potency,[1],inactive
same,Potency,[2],inactive
same,Potency,[3],inactive
same,Potency,[4],inactive
O=C(O)COc1ccc(Cl)cc1Cl,Potency,[15],> 92 µM (inactive)
same,activation,[18],-2.21% (inactive) [middle of 4 runs]
same,max response,[20],0.368% (inactive) [middle of 4 runs]
CCCN(CCC)C(=O)Cc1c(-c2ccc(Cl)cc2)nc2c(Cl)cc(Cl)cn12,Potency,[1],inactive
C=CCc1ccc(OC)cc1,Potency,[15],> 92 µM (inactive)
same,max response,[16],-1.65%
same,activity change % (negative = inhibition),[17],-7.69% (inactive)
same,max response,[20],0.294% (inactive)
same,Potency,[19],inactive
CCNC[C@H](O)c1cccc(O)c1,Potency,[5],inactive
same,Potency,[6],inactive
same,Potency,[7],inactive
same,Potency,[14],inactive
same,Potency,[8],inactive
same,Potency,[9],inactive
same,Potency,[10],inactive
same,Potency,[11],inactive
same,Potency,[12],inactive
same,Potency,[13],inactive
CCOCN(C(=O)CCl)c1c(C)cccc1CC,activation,[18],-6.37% (inactive) and -3.12% (inactive)
same,max response,[20],-0.344% (inactive) and -1.51% (inactive)
same,Potency,[19],inactive
ClC(Cl)=C(c1ccc(Cl)cc1)c1ccc(Cl)cc1,Potency,[15],> 92 µM (inactive)
same,max response,[16],-0.142% and -15.3%
same,activity change % (negative = inhibition),[17],0.649% (inactive) and 24.3% (inactive) and -8.25% (inactive)
same,activation,[18],-3.15% (inactive) and -5.84% (inactive) and 6.09% (inactive)
same,max response,[20],21.8% (inactive) and 11.7% (inactive) and 4.05% (inactive)
same,Potency,[19],37.6 µM (active) and 33.5 µM (active)
COP(=S)(OC)Oc1ccc([N+](=O)[O-])cc1,Potency,[15],> 92 µM (inactive)
same,max response,[16],-15.3% and -6.14%
same,activity change % (negative = inhibition),[17],-2.23% (inactive) and 4.43% (inactive)
same,activation,[18],0.285% (inactive) and 1.15% (inactive)
same,max response,[20],-2.98% (inactive) and -2.34% (inactive)
same,Potency,[19],inactive
